# Experimental data: PubChem BioAssay AID1508642 (National Center for Advancing Translational Sciences (NCATS), 2021)
# About 200 (0.47%) of roughly 43,000 compounds were called active. Inconclusive results (about 12%) are left out. Many of the other results were omitted from the sample, so actives are more common in it than they were. Values without a mark were called inactive. Calls come from the whole dose curve; as a rule, active = well fitted cell-killing curve with a large enough effect; inconclusive = small, poorly fitted or top-dose-only effect, or effect the other way; inactive = flat fitted curve, though single readings scatter.
# Experiment: Cell viability qHTS assay in S16 Pmp22-F2sN cells; note: nearly all actives have a fitted effect of over 65% in size
# Conditions: S16 Pmp22-F2sN Schwann cells (luciferase reporters placed in the Pmp22 gene) viability, CellTiter-Glo, 24 h; series mostly up to 57.5 µM; activity change, negative = cytotoxicity: at the top concentration
# Description: Assay Provider: Jim Inglese Ph.D. National Center for Advancing Translational Science, National Institutes of Health, Rockville, MD CMT is a heterogeneous group of neurological disorders that affect approximately 1 in 2,500 people. In particular, the most common form of CMT, CMT1A is genetically linked to the duplication of the PMP22 gene which leads to Schwann cell overexpression, thus manifesting itself as a typical case of dose-sensitive diseases. To identify small molecule compounds that can mediate the expression of PMP22 we developed a phenotypic assay screening strategy by utilizing genome editing techniques to construct Schwann cell lines containing novel reporter technology to monitor the transcriptional or translational regulation of PMP22. For high sensitivity we use a bioluminescent reporter system embedded in the 3' UTR of the PMP22 gene (S16(c9) Pmp22-F2sN) to identify compounds that inhibit gene expression. […] We can further discriminate the effect of all transcriptionally active molecules on PMP22 translation or stability with an assay that incorporates a short NLuc peptide (HiBiT) at the C-terminus of expressed PMP22 (S16(f8) PMP22-HiBiT) allowing alpha complementation and luminescence detection of membrane-associated PMP22 protein. These assays were screened against the NCATS Sytravon Library Collection. Miniaturization of these assays to 1536-well plate format for quantitative high throughput screening (qHTS) yielded rich data sets immediately from the qHTS assay (S16(c9) Pmp22-F2sN), when compared with data from a cell viability assay (Cell TiterGlo) to identify compounds that decreased the output signals through cellular toxicity to streamline the selection process of actives for subsequent characterization using the HiBiT assay (S16(f8) PMP22-HiBiT).
# Cell viability assay in S16 Pmp22-F2sN cells PROTOCOL TABLE (format as described by Inglese J, Shamu CE and Guy RK. 2007) SEQUENCE No. (e.g., 1, 2, 3, etc.); […] (e.g., Cells, Incubation, Reagent, etc.); VALUE and DESCRIPTION. 1. Cells. Add 500-1,000 cells in 4 uL in growth media (DMEM High Glucose, No Phenol Red media + 10% heat-inactivated FBS + 1% Pen/Strep supplemented media) per well into Greiner 1536-well white/solid bottom high base, TC-treated plates. 2. Compounds. Library compounds and controls added at 23nL per well, transferred by Pin Tool. 3. Incubation. Incubate plates at 37C, 5% CO2, 95% RH for 24 h. 4. Reagent. Add 3uL CellTiter-Glo per well of Greiner 1536-well plates. 5. Incubation. Incubate plates at room temperature for 15 min., protect from light. 6. Detector. FLuc luminescence measured using CCD-based camera (Viewlux). NOTES (numbers refer to Sequence numbers above; values are from representative experiments) 6. Luminescence Read: Clear filter; Exposure = 1 sec, Gain = High, Speed = Slow, Binning = 2X REFERENCES: 1. Inglese J, Shamu CE and Guy RK, Reporting data from high throughput screening of small molecule libraries, Nature Chemical Biology, 2007, 3(8): 438-441. doi.org/10.1038/nchembio0807-438 2. Yasgar A, Shinn P, Jadhav A, Auld DS, Michael S, Zheng W, Austin CP, Inglese J and Simeonov A, Compound Management for Quantitative High-Throughput Screening. J. Assoc. Lab. Auto., 2008, 13: 79-89. doi: 10.1016/j.jala.2007.12.004
# % is set by controls: 0 for no effect and ±100 for the full control effect; potency is the fitted concentration of half-maximal effect.
SMILES,"activity change, negative = cytotoxicity [%]",Potency
CCOC(=O)C1CCN(c2csc3ccc(C)cc3c2=O)CC1,3.59,–
COc1ccc(C2c3c(oc4ccccc4c3=O)C(=O)N2Cc2ccc3c(c2)OCO3)cc1 (configuration not stated),-4.77,–
CC(=O)N1CCCc2cc(S(=O)(=O)N3CCCC(C(=O)N4CCN(c5cccc(Cl)c5)CC4)C3)ccc21 (configuration not stated),–,25.1 µM (active)
Cc1ccc(O)c(NC(=O)CCS(=O)(=O)c2nc(-c3ccc4c(c3)OCO4)cc(C(F)(F)F)n2)c1,0.975,–
O=C(NC1CC(=O)N(c2ccc(F)cc2)C1)C1CCCCC1 (configuration not stated),5.27,–
COc1ccccc1CNC(=O)CS(=O)(=O)c1cccc2nsnc12,1.47,–
CCOCCn1ccc2c(OCC(=O)NCc3ccc(C)cc3)cccc2c1=O,-27.9,–
O=C(COc1ccccc1)OCc1cc(=O)n2nc(-c3cccs3)sc2n1,0.234,–
CCOC(=O)C1CCN(S(=O)(=O)c2ccc3c(c2)N(C)C(=O)CC(=O)N3C)CC1,9.53,–
Cc1ccc(N(CC(=O)NCc2ccc(Cl)cc2)S(=O)(=O)N(C)C)cc1,13.9,–
CCOc1ccc(OCC)c(NC(=O)CN(c2ccc(C)cc2)S(=O)(=O)c2c(C)n[nH]c2C)c1,9.54,–
CCOc1cccc2c1N[C@@H](c1ccc(C(=O)O)cc1)[C@H]1CC=C[C@@H]21,-2.8,–
CCOc1ccc(NC(=O)CCC(=O)N2CC(C)Oc3ccc(C)cc32)cc1 (configuration not stated),6.01,–
COc1ccc(NC(=O)Cn2c(=O)cc(C)c3c(C)nn(-c4cccc(Cl)c4C)c32)cc1OC,-0.142,–
Cc1c2cnn(-c3ccccc3)c(=O)c2c(C)n1C(C)C(=O)Nc1ccc(Br)cc1F (configuration not stated),2.31,–
O=C(Nc1nnc(C2CC(=O)N(c3ccc(Cl)cc3)C2)s1)c1ccco1 (configuration not stated),-14,–
CC1=C(C(=O)Nc2ccccc2)C(c2ccc(C)cc2)n2nc(SCc3ccccc3C)nc2N1 (configuration not stated),3.66,–
COc1ccc(C2NC(=O)N(C)C3=C2C(=O)N(c2ccc(C(=O)O)cc2)C3)cc1 (configuration not stated),8.03,–
O=C(CN1CCN(Cc2ccc(Cl)cc2)C1=O)NCc1ccc(F)cc1,1.11,–

SMILES,"activity change, negative = cytotoxicity [%]",Potency
COC(=O)c1ccccc1NC(=O)Cn1c(=O)n(-c2cccc(C(F)(F)F)c2)c(=O)c2c(C)c(C)sc21,0.489,–
CC(NC(=O)CCc1cn(Cc2ccccc2Cl)c2ccccc12)c1ccccc1 (configuration not stated),-3.26,–
COc1ccc(S(=O)(=O)c2c(Nc3ccc(C)cc3)sc(C(=O)c3ccc(C)cc3)c2N)cc1,8.68,–
CCN1CCC(N(Cc2ccc(F)cc2)C(=O)Nc2cc(C)ccc2C)CC1,-12.8,–
CCCCCn1c(CCNC(=O)c2ccc(F)cc2)nc2ccccc21,-24.8,–
Cc1c(Cl)cccc1NC(=O)C(=O)NCCc1csc2nc(-c3ccccc3F)nn12,-22.5,–
Cc1ccc2[nH]c3c(=O)n(CC(=O)NC(C)C)ncc3c2c1,17.3,–
COc1cccc(CNC(=O)c2ccc3c(c2)N(Cc2ccc(C(F)(F)F)cc2)C(=O)c2ccccc2S3)c1OC,-5.25,–
COC(=O)c1c(NC(=O)C(C)Oc2ccc(Cl)c(C)c2)sc(C)c1C (configuration not stated),0.0514,–
CCC(=O)N1CCc2cc(CNS(=O)(=O)c3ccc(Br)s3)ccc21,-3.99,–
COC(=O)c1ccc(-c2nc3cc(NC(C)=O)ccc3o2)cc1,5.12,–
O=C(CSc1oc(-c2ccc(F)cc2)nc1S(=O)(=O)c1ccc(Br)cc1)NC1CCCCC1,2.8,–
Cc1ccc(Nc2c(-c3ccc(Cl)cc3)nc3sccn23)c(C)c1,28.2,–
O=C(CSc1n[nH]c(-c2ccccc2)n1)N1CCCCC1,3.55,–
O=C(NCC12CC3CC(CC(C3)C1)C2)c1cc2nc(-c3ccccc3)cc(C(F)(F)F)n2n1,14.3,–
Cc1c(NS(=O)(=O)c2ccc(Cl)cc2)c(=O)n(-c2ccccc2)n1C,3.6,–
COc1ccc(CCNC(=O)CCCn2c(=O)c3ccccc3n(Cc3ccc(C)cc3)c2=O)cc1OC,15.9,–
CCOc1ccccc1NC(=O)Cn1c2ncccc2c(=O)n1-c1ccc(C)c(C)c1,5.55,–
COc1ccc(C(F)(F)F)cc1NC(=O)c1sc2nc(-c3cccs3)ccc2c1N,-23.1,–

SMILES,"activity change, negative = cytotoxicity [%]",Potency
CC(=O)c1ccc(NC(=O)COc2ccccc2-c2nc(-c3ccccc3)no2)cc1,3.1,–
COc1ccc(C)cc1NC(=O)C(=O)NCCc1sc(-c2cccc(C)c2)nc1C,15.9,–
Cc1ccc(S(=O)(=O)n2nc(-c3ccc(Cl)cc3)nc2NCc2ccccc2)cc1,-13.1,–
O=c1cc(CSc2ncn[nH]2)[nH]c2ccc(F)cc12,0.415,–
CCN1CCN(c2ncc3c(n2)CC(c2ccccc2O)CC3=O)CC1 (configuration not stated),1.55,–
O=C(NCCS(=O)(=O)N1CCN(c2ccc(F)cc2)CC1)c1ccccc1Br,-9.89,–
Cc1ccc(-c2nc(S(=O)(=O)c3ccc(C)cc3)c(N3CCCCCC3)o2)cc1,-18.3,–
CCCNC(=O)C1CCC(Cn2c(=O)c3sccc3n(Cc3ccccc3F)c2=O)CC1 (configuration not stated),-1.73,–
Cc1ccc(OCC(=O)Nc2ccc(Cl)c(-c3nc4ccccc4[nH]3)c2)cc1C,-0.793,–
COc1cccc(N2CCN(S(=O)(=O)c3cc(Br)cc4c3N(C(=O)C3CC3)CC4)CC2)c1,19.5,–
CCCc1cc(=O)n2[nH]c(NCc3ccc(CC)cc3)nc2n1,-6.76,–
Cc1ccc2c(=O)c(C(=O)c3ccc(F)cc3)cn(CC(=O)NC3CCCCC3)c2n1,-2.4,–
CCOC(=O)c1c(NC(=O)/C=C/c2ccc(OC)cc2)sc2c1CCC(C)C2 (configuration not stated),2.92,–
COc1ccc(-c2onc(C)c2C)cc1S(=O)(=O)NCC1CCN(Cc2cccc(F)c2)CC1,-24.7,–
CN(CC(=O)Nc1ccccc1F)S(=O)(=O)c1ccc2c(c1)c(=O)n(C)c(=O)n2C,15.6,–
CCOc1ccc(N(Cc2ccccc2)C(=O)c2nc(SCC)ncc2Cl)cc1,-13.1,–
CCCN(CCC)CCNC(=O)c1ccc2c(c1)NC(=O)C(CS(=O)(=O)Cc1cccc(Br)c1)N2 (configuration not stated),4.02,–
Cc1ccc(-c2cc(-c3coc4ccccc4c3=O)c3c(n2)-c2cc(Cl)ccc2OC3)cc1,12,–
CCN(CCCNC(=O)c1cc2cc3cc(OC)ccc3nc2s1)c1ccccc1,-0.951,–
